Compound activity: PubChem, National Center for Advancing Translational Sciences (NCATS)
The list is not random: actives were taken first. Their share in the collection is about 19%.
TDP1 cell noCPT = qHTS for Inhibitors of human tyrosyl-DNA phosphodiesterase 1 (TDP1): qHTS in cells in absence of CPT; DT40 Tdp1-/- hTDP1 cells, no CPT, ATP luminescence, 48 h; Potency, µM (doses to about 46.2 µM), for the others: top-dose activity change, negative = growth inhibition, actives largely listed as inhibitors; hit rate 15% among 420,000; further: potency means the concentration at half of the fitted maximal effect; nearly all actives have a fitted effect of over 55% in size
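No-CPT arm: Tdp1-/-;hTDP1 DT40 cells (400/well) plus compounds, incubated ≥48 hr at 37 °C. Readout CellTiter-Glo luminescence.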
TDP1 cell CPT = qHTS for Inhibitors of human tyrosyl-DNA phosphodiesterase 1 (TDP1): qHTS in cells in presence of CPT; chicken DT40 Tdp1-/-;hTDP1 cells + 20 nM CPT, ATP luminescence, 48 h; Potency, µM (top dose mostly 46.2 µM), without a hit: at the top dose activity change, negative = growth inhibition, usual class: inhibitors; hit rate 12% among 420,000; AID 686979, 2013; further: potency means the concentration at half of the fitted maximal effect; nearly all actives have a fitted effect of over 55% in size
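Chicken DT40 Tdp1-/- cells stably complemented with human TDP1 were seeded at 400 cells/well in medium containing 20 nM camptothecin, exposed to pin-transferred compounds, and grown at 37 °C for at least 48 hr. Viability was read as ATP luminescence.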
HT1080-NT tox = qHTS for induction of synthetic lethality in tumor cells producing 2HG: qHTS for the HT-1080-NT fibrosarcoma cell line; Potency, µM (top dose mostly 46.1 µM), for inactives: at the top dose activity, negative = less viability, hits mostly cytotoxic; hit rate 1.6% among 360,000; HT-1080-NT fibrosarcoma viability, CellTiter-Glo ATP luminescence, 48 h; AID 686970, 2013;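 further: NT is the 2HG producing partner of a matched IDH1 knockdown line; potency means the concentration at half of the fitted maximal effect; 0% = DMSO-treated cells and -100% = media-only wells without cells; nearly all actives have a fitted effect of over 55% in size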
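Toxicity toward the 2HG-producing NT line was scored as %Activity, normalised to DMSO and no-cell wells, from CellTiter-Glo luminescence after 48 hours' treatment.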
ELG1 DNA repair = qHTS screen for small molecules that inhibit ELG1-dependent DNA repair in human embryonic kidney (HEK293T) cells expressing luciferase-tagged ELG1; Potency, µM (top dose mostly 46.1 µM), inactives show top-dose activity change, negative = inhibition, usual class: inhibitors; AID 504467, 2011; HEK293T ELG1-luciferase reporter, luminescence, 16 h; DNA damage induced by 5-fluorouridine; hit rate 2.3% among 330,000; further: potency means the concentration at half of the fitted maximal effect; nearly all actives have a fitted effect of over 55% in size
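5-Fluorouridine DNA damage + compound/DMSO, 2,000 cells/well, 16 h, 37 °C/5% CO2. ONE-Glo, 30 min RT, luminescence. Readout = decrease in reporter signal.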
IL1B secr inh = qHTS for Inhibitors of Inflammasome Signaling: IL-1-beta AlphaLISA Primary Screen. THP-1 LPS/ATP IL-1B secretion, AlphaLISA, 16 h; hits give low values. activity change, % at 57.5 µM. hit rate 4.7% among 360,000. AID 743279, 2014; in the data active means activity change below about -50%; inconclusive means mostly about -30% to -49%
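THP-1 cells pretreated 1 hr with compounds (up to 57.5 uM final), then stimulated with LPS (250 ng/mL final) plus ATP (1.25 mM final); secreted IL-1B measured by AlphaLISA after 16 hr, decreased signal indicating inhibition.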
HT1080 IDH1KD tx = qHTS for induction of synthetic lethality in tumor cells producing 2HG: qHTS for the HT-1080-IDH1KD cell line | HT-1080 IDH1 knockdown viability, ATP luminescence, 48 h | Potency, µM (top dose mostly 46.1 µM), inactives show at the highest dose activity, negative = toxicity, actives largely listed as cytotoxic | hit rate 2% among 360,000;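 further: potency means the concentration at half of the fitted maximal effect; 0% = DMSO wells and -100% = cell-free medium wells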
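Knockdown cells (IDH1KD HT-1080) received compounds 2 h after plating at 750 cells/well and were kept 48 h at 37 °C in 5% FBS RPMI. A CellTiter-Glo luminescence read gave % activity for curve fitting.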
* hit, by the source's call; ? = inconclusive; nt = no result given; [ ] = dose if it differs, or a comment. Unless noted, the call rests on the fitted dose curve; in most records, active means well fitted curve in the direction sought with a large enough effect; inconclusive means small, poorly fitted or top-dose-only effect, or another doubt; inactive means no such curve, though single readings can be large; an effect the other way counts as inactive or inconclusive. Unless noted, on the % scale 0 is the no-effect control and ±100 the full control effect.

SMILES	TDP1 cell noCPT	TDP1 cell CPT	HT1080-NT tox	ELG1 DNA repair	IL1B secr inh	HT1080 IDH1KD tx
COC(=O)c1cc(OC)c(OC)cc1NC(=O)C1CCC(=O)N1S(=O)(=O)c1ccc(C)cc1 (stereo not drawn)	18.4µM*	20.6µM*	-1.5%	-17.3%	10.5	1.0%
CC(C)(C)c1ccc(C(=O)N2CCC2(C)C(=O)NCc2cccs2)cc1 (stereo not drawn)	0.651µM*	6.51µM*	?	nt	0.0	?
CCc1ccc2[nH]c(=O)c(CN(CCN(CC)CC)C(=O)NC3CCCCC3)cc2c1	25.9µM*	14.6µM*	16.4µM*	1.1%	-55.8*	?
CCN(CC)S(=O)(=O)c1ccc(C(=O)NC2CC(=O)N(c3ccc(OC)c(OC)c3)C2)cc1 (stereo not drawn)	-23.6%	0.7%	nt	nt	nt	nt
OC(c1ccccc1)(c1ccccc1)c1ncc[nH]1	0.9%	1.1%	0.0%	?	1.9	29.0%
Cc1nc(SCc2ccc(O)c([N+](=O)[O-])c2)n[nH]1	-17.0%	?	-0.6%	3.0%	7.9	4.4%
O=C(NCc1nnnn1-c1ccc(Cl)cc1)c1ccc(Br)o1	-29.0%	1.7%	-1.0%	8.1%	-7.3	4.7%
O=C1CCCc2ccccc2N1Cc1ccc(Cl)cc1	?	?	-1.8%	4.9%	-4.4	-12.9%
COc1ccccc1CN1CC2(CCN(S(C)(=O)=O)CC2)C1	-13.1%	0.9%	nt	nt	nt	nt
COc1ccc(/C=N/NC(=O)c2cc(-c3ccccc3OC)nc3ccccc23)cc1COC(C)=O	14.1µM*	10µM*	-20.9%	?	-27.7	-12.5%
Cc1nc2c(c(C)c1CCC(=O)NCc1ccc(F)cc1)c(=O)n(C)c(=O)n2C	0.7%	13.1%	nt	nt	nt	nt
Cc1ccc(Nc2nc(NCCO)c3ccccc3n2)cc1C	16.4µM*	?	23.1µM*	-0.9%	-99.5*	23.1µM*
O=C(NC(=S)Nc1ccccc1)c1ccc(-c2ccccc2)cc1	18.4µM*	?	9.3%	?	-6.9	7.4%
O=[N+]([O-])c1cc(CS(=O)(=O)Oc2ccc(Cl)cc2)c(O)c([N+](=O)[O-])c1	-19.7%	2.5%	16.3%	nt	12.7	4.0%
O=C(CCC1N=C2c3ccccc3N=C(SCc3ccc(F)cc3)N2C1=O)N1CCN(c2ccccc2)CC1 (stereo not drawn)	25.9µM*	?	nt	nt	nt	nt
CCOc1ccc(CCNC(=O)C(CC(C)C)N2Cc3ccccc3C2=O)cc1OCC (stereo not drawn)	9.2µM*	10.3µM*	nt	nt	nt	nt
CC(C)(C)c1ccc(S(=O)(=O)/N=C2\C=C(NS(=O)(=O)c3ccccc3)C(=O)c3ccccc32)cc1	20.6µM*	20.6µM*	23.1µM*	?	19.4	16.4µM*
CS(=O)(=O)N1CCN=C1SCc1ccc([N+](=O)[O-])cc1	6.0%	11.7%	3.1%	-18.3%	-0.4	-14.4%
Cn1c(-c2ccc(F)cc2)cnc1NCc1ccccc1	?	?	-22.1%	18.5%	-10.2	-26.1%
CN1C(=O)C(c2ccccc2[N+](=O)[O-])C(=O)c2ccccc21 (stereo not drawn)	4.5%	-22.7%	5.5%	?	14.3	11.0%
CCCN1CCC(NC(=O)CC2C(=O)NCCN2Cc2ccccc2C)CC1 (stereo not drawn)	1.8%	42.5%	8.0%	11.0%	0.0	9.2%
CC(C)c1cc(Cn2c3ccccc3c(=O)n2C(C)Cn2cc(C3=CCCCC3)nn2)on1 (stereo not drawn)	?	?	-5.7%	nt	-28.3	1.0%
CCCCn1c(=O)c2c(O)cc(=O)oc2c2ccccc21	?	-2.0%	0.6%	2.0%	42.4	6.9%
COC(=O)c1ccc(NC(=S)N2CCCC2)cc1	-15.2%	-14.7%	10.7%	?	-2.6	-2.5%
CCC1CCc2c(sc3nc(SCC(=O)NCc4ccco4)n(-c4ccccc4)c(=O)c23)C1 (stereo not drawn)	?	29.1µM*	7.9%	?	33.0	12.6%
SMILES	TDP1 cell noCPT	TDP1 cell CPT	HT1080-NT tox	ELG1 DNA repair	IL1B secr inh	HT1080 IDH1KD tx
CCOc1ccc(/C=C2\NC(=S)NC2=O)cc1	-28.3%	?	9.2%	-8.3%	-18.4	1.1%
COc1ccc(-c2sc(Nc3ccccc3)n[n+]2-c2ccccc2)cc1Br	14.6µM*	23.1µM*	-19.6%	?	?	-26.1%
CN(Cc1c(C(=O)N/N=C/c2cc(F)ccc2F)nnn1-c1nonc1N)C1CCCCC1	3.2%	?	16.5%	?	19.5	20.6%
O=C(NCCN1CCCC1)c1ccc2c(c1)N(Cc1ccccc1)C(=O)c1ccccc1S2(=O)=O	2.6%	-19.5%	-25.5%	-0.7%	?	-1.1%
O=C1CC(c2ccco2)CC(O)=C1C=Nc1cc(Cl)ccc1O (stereo not drawn)	18.4µM*	14.6µM*	-0.8%	-15.9%	20.7	-26.5%
CCOc1ccc(C(=O)NCCc2sc(-c3ccc(C)cc3)nc2C)cc1	?	23.1µM*	nt	nt	nt	nt
CCOc1ccc(CCNC(=O)c2cccc(S(=O)(=O)N3CCN(C(C)=O)CC3)c2)cc1OCC	-9.6%	-20.1%	2.8%	-2.0%	-4.4	1.9%
COc1cccc(CCNC(=O)c2cc(COc3cccc(OC)c3)on2)c1	16.4µM*	?	-2.8%	nt	-1.0	-8.0%
COc1cc(Cl)c(C)cc1NC(=O)COC(=O)C1CC1C (stereo not drawn)	8.7%	0.0%	-1.0%	-18.5%	15.2	-2.3%
O=C(C1CC(=O)N(c2ccc3c(c2)OCCO3)C1)N1CCN(Cc2ccccc2F)CC1 (stereo not drawn)	-4.8%	-14.6%	4.7%	-15.6%	13.3	1.5%
O=C(NCCc1ccc(F)cc1)Nc1ccc([N+](=O)[O-])cc1	16.4µM*	29.1µM*	?	?	-99.8*	?
C[C@H]1CN([C@@H](C)CO)C(=O)c2cc(C#Cc3cccnc3)cnc2O[C@H]1CN(C)Cc1ccc(F)cc1	?	?	1.3%	nt	-7.9	0.5%
Oc1ccccc1C1C=C(c2ccc3c(c2)OCO3)NC(c2cccc(Cl)c2)N1 (stereo not drawn)	12.6µM*	?	nt	nt	nt	nt
COc1ccc(NC(=O)COC(=O)c2c3c(nc4ccccc24)CCCC3)cc1Cl	7.31µM*	20.6µM*	?	18.4µM*	?	?
CN(C)CCC1c2ccc(Cl)cc2CCc2cccnc21 (stereo not drawn) (tested in a mixture with another compound)	?	-6.0%	-17.3%	?	-75.0*	-13.1%
